Results as given in PubChem BioAssay (NCATS).
Results filed as inconclusive are left out. Entries that show only a call come without a potency. The source made the active and inactive calls. Calls follow the shape of the full dose curve.

Assay: Primary qHTS for inhibitors of SARS-S pseudo-typed particle cell entry (AID 1479145); also: nearly all actives have a fitted effect of over 45% in size
Details: SARS-S pseudotyped particle cell entry, luciferase reporter; series mostly up to 57.1 µM

SMILES	Potency
Nc1ccc(S(=O)(=O)Nc2ccccn2)cc1	inactive
O=S(=O)(O)c1ccc2nc(-c3ccccc3)[nH]c2c1	inactive
CC(CN(C)C)C(C)(O)Cc1ccc(Cl)cc1 (stereo unspecified)	inactive
CO[C@@]1(NC(=O)Cc2cccs2)C(=O)N2C(C(=O)O)=C(COC(N)=O)CS[C@@H]21	inactive
Nc1ncnc2c1ncn2[C@@H]1O[C@H](CO)[C@@H](O)[C@H]1O	inactive
C[C@@H]1[C@H](O)[C@@H](C)/C=C/C=C\C=C\C=C\C=C\C=C\C=C\[C@H](O[C@@H]2O[C@H](C)[C@@H](O)[C@H](N)[C@@H]2O)C[C@@H]2O[C@](O)(C[C@@H](O)C[C@@H](O)[C@H](O)CC[C@@H](O)C[C@@H](O)CC(=O)O[C@H]1C)C[C@H](O)[C@H]2C(=O)O (stereo in doubt)	inactive
CC(=O)CC/C=C(\C)CC/C=C(\C)CC/C=C(\C)CCC=C(C)C	inactive
CC(C)OC(=O)OCOP(=O)(CO[C@H](C)Cn1cnc2c(N)ncnc21)OCOC(=O)OC(C)C	inactive
Cc1c(F)c(N2CCNC(C)C2)cc2c1c(=O)c(C(=O)O)cn2C1CC1 (stereo unspecified)	inactive
O=S(=O)(O)c1ccc(O)cc1	inactive
N#Cc1ccc(C(c2ccc(C#N)cc2)n2cncn2)cc1	inactive
O=c1[nH]c(=O)n([C@H]2CCCO2)cc1F	inactive
Cc1nnc(NS(=O)(=O)c2ccc(N)cc2)s1	inactive
COc1ccc2cccc(CCNC(C)=O)c2c1	inactive
O=C(O)Cc1sc(-c2ccccc2)nc1-c1ccc(Cl)cc1	inactive
O=C(CO)[C@@H](O)[C@H](O)[C@@H](O)CO	inactive
CC(C)(C)NCC(O)COc1ccccc1OCC1CCCO1 (stereo unspecified)	inactive
O=C(O)C(S)C(S)C(=O)O (stereo unspecified)	inactive
CS(=O)(=O)c1ccc([C@@H](O)[C@@H](CO)NC(=O)C(Cl)Cl)cc1	inactive

SMILES	Potency
COc1ccnc(CS(=O)c2nc3ccc(OC(F)F)cc3[nH]2)c1OC (stereo unspecified)	inactive
COc1ccc(C(=O)c2ccccc2)c(O)c1	inactive
O=C1c2c(O)cccc2Cc2cccc(O)c21	inactive
NCC(=O)CCC(=O)O	inactive
Nc1nc(=O)n([C@@H]2CS[C@H](CO)O2)cc1F	inactive
O=C(O)c1cccnc1	inactive
CO[C@@]1(NC(=O)CSCC#N)C(=O)N2C(C(=O)O)=C(CSc3nnnn3C)CS[C@@H]21	inactive
CCCCOCCOC(=O)c1cccnc1	inactive
CC(CC(C#N)(c1ccccc1)C(C)C)N(C)C (stereo unspecified)	inactive
C[C@H](CS)C(=O)N1CCC[C@H]1C(=O)O	inactive
Cc1cc2c(cc1CC(=O)c1sccc1S(=O)(=O)Nc1onc(C)c1Cl)OCO2	inactive
Cc1cc(C)c(NC(=O)CN(CC(=O)O)CC(=O)O)c(C)c1Br	inactive
CCN(CC)CCNC(=O)c1cc(S(C)(=O)=O)ccc1OC	inactive
CC(=O)Nc1ccc(OC(=O)c2ccccc2OC(C)=O)cc1	inactive
CCOC(=O)/C=C(C)/C=C/C=C(C)/C=C/c1c(C)cc(OC)c(C)c1C	inactive
CCC1(C)CC(=O)NC1=O (stereo unspecified)	inactive
NNC(=O)c1ccncc1	inactive
CCO/C([O-])=N/c1c[n+](N2CCOCC2)no1	inactive
CCOC(=O)c1ccc(O)cc1	inactive

Assay: Primary qHTS for Huh7 cytotoxicity: counterscreen for inhibitors of MERS-S pseudotyped particle cell entry (AID 1479147)
Details: cell viability read-out; series mostly up to 57.1 µM

SMILES	Potency
Nc1ccc(S(=O)(=O)Nc2ccccn2)cc1	inactive
O=S(=O)(O)c1ccc2nc(-c3ccccc3)[nH]c2c1	inactive
CC(CN(C)C)C(C)(O)Cc1ccc(Cl)cc1 (stereo unspecified)	inactive
CO[C@@]1(NC(=O)Cc2cccs2)C(=O)N2C(C(=O)O)=C(COC(N)=O)CS[C@@H]21	inactive
Nc1ncnc2c1ncn2[C@@H]1O[C@H](CO)[C@@H](O)[C@H]1O	inactive
C[C@@H]1[C@H](O)[C@@H](C)/C=C/C=C\C=C\C=C\C=C\C=C\C=C\[C@H](O[C@@H]2O[C@H](C)[C@@H](O)[C@H](N)[C@@H]2O)C[C@@H]2O[C@](O)(C[C@@H](O)C[C@@H](O)[C@H](O)CC[C@@H](O)C[C@@H](O)CC(=O)O[C@H]1C)C[C@H](O)[C@H]2C(=O)O (stereo in doubt)	inactive
CC(=O)CC/C=C(\C)CC/C=C(\C)CC/C=C(\C)CCC=C(C)C	inactive
CC(C)OC(=O)OCOP(=O)(CO[C@H](C)Cn1cnc2c(N)ncnc21)OCOC(=O)OC(C)C	inactive
Cc1c(F)c(N2CCNC(C)C2)cc2c1c(=O)c(C(=O)O)cn2C1CC1 (stereo unspecified)	inactive
O=S(=O)(O)c1ccc(O)cc1	inactive
N#Cc1ccc(C(c2ccc(C#N)cc2)n2cncn2)cc1	inactive
O=c1[nH]c(=O)n([C@H]2CCCO2)cc1F	inactive
Cc1nnc(NS(=O)(=O)c2ccc(N)cc2)s1	inactive
COc1ccc2cccc(CCNC(C)=O)c2c1	inactive
O=C(O)Cc1sc(-c2ccccc2)nc1-c1ccc(Cl)cc1	inactive
O=C(CO)[C@@H](O)[C@H](O)[C@@H](O)CO	inactive
CC(C)(C)NCC(O)COc1ccccc1OCC1CCCO1 (stereo unspecified)	inactive
O=C(O)C(S)C(S)C(=O)O (stereo unspecified)	inactive
CS(=O)(=O)c1ccc([C@@H](O)[C@@H](CO)NC(=O)C(Cl)Cl)cc1	inactive

SMILES	Potency
COc1ccnc(CS(=O)c2nc3ccc(OC(F)F)cc3[nH]2)c1OC (stereo unspecified)	inactive
COc1ccc(C(=O)c2ccccc2)c(O)c1	inactive
O=C1c2c(O)cccc2Cc2cccc(O)c21	inactive
NCC(=O)CCC(=O)O	inactive
Nc1nc(=O)n([C@@H]2CS[C@H](CO)O2)cc1F	inactive
O=C(O)c1cccnc1	inactive
CO[C@@]1(NC(=O)CSCC#N)C(=O)N2C(C(=O)O)=C(CSc3nnnn3C)CS[C@@H]21	inactive
CCCCOCCOC(=O)c1cccnc1	inactive
CC(CC(C#N)(c1ccccc1)C(C)C)N(C)C (stereo unspecified)	inactive
C[C@H](CS)C(=O)N1CCC[C@H]1C(=O)O	inactive
Cc1cc2c(cc1CC(=O)c1sccc1S(=O)(=O)Nc1onc(C)c1Cl)OCO2	inactive
Cc1cc(C)c(NC(=O)CN(CC(=O)O)CC(=O)O)c(C)c1Br	inactive
CCN(CC)CCNC(=O)c1cc(S(C)(=O)=O)ccc1OC	inactive
CC(=O)Nc1ccc(OC(=O)c2ccccc2OC(C)=O)cc1	inactive
CCOC(=O)/C=C(C)/C=C/C=C(C)/C=C/c1c(C)cc(OC)c(C)c1C	inactive
CCC1(C)CC(=O)NC1=O (stereo unspecified)	inactive
NNC(=O)c1ccncc1	inactive
CCO/C([O-])=N/c1c[n+](N2CCOCC2)no1	inactive
CCOC(=O)c1ccc(O)cc1	inactive
